Experimental data reported in article PMC9574860, “Chemical Toolkit for PARK7: Potent, Selective, and High-Throughput” (Journal of Medicinal Chemistry, 2022).
Hit rate of the full screen: of about 7,900 compounds, about 400 (5.1%) showed an effect of 50% or more. What follows is part of a selection rich in strong results, with near analogues and random picks from the rest.

target: Parkinson's disease protein 7 (PARK7/DJ1) (human, UniProt Q99497); test: primary screen, percent inhibition; read as competition with a fluorescent probe by fluorescence polarization; higher = more effect of the substance; conditions: 100 µM
Method in brief: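 Covalent fragments at 100 μM final were incubated 2 h with 0.2 μM PARK7, then 20 nM probe JYQ-107 added for a further 2 h. Fluorescence polarization read at 480/520 nm; relative FP loss versus reference controls gave remaining enzyme activity.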

Parkinson's disease protein 7 (PARK7/DJ1), sequence (Q99497 whole entry, looked up, the tested form may be a part): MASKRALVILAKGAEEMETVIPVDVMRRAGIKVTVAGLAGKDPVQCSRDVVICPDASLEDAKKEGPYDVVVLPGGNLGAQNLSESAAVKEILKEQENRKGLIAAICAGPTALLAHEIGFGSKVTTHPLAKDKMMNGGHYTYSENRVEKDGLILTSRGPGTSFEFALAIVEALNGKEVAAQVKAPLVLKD

SMILES | Inhibition %
O=C(CCl)Nc1ccc(OC(F)(F)F)cc1 | 86%
Cc1ccc(N)cc1B1OC(C)(C)C(C)(C)O1 | 14.1%
O=S(=O)(F)c1ccc(Br)cc1 | 13.2%
Cc1nc(S)c(C#N)c(C)c1C | 3.15%
CN(CC(=O)Nc1ccc(F)cc1)C(=O)CCl | 94.2%
C=CC(=O)NC1CCN(c2cnn(C)c2)C1 (stereo not shown) | 33.9%
O=C(CCl)N1CCN(Cc2ccc3c(c2)OCCO3)CC1 | 15.8%
C=CC(=O)NC(C)(C)c1cnn(C)c1 | 3.17%
Cc1cc(C(=O)CCl)c(C)n1CC1CCCO1 (stereo not shown) | 3.43%
CCOc1cc(C)c(C(C)C)cc1S(=O)(=O)n1ccnc1 | 6.3%
CC(C)Cn1c(S)nc2ncccc2c1=O | 6.75%
c1ncc(C2OCCO2)s1 | 38.6%
C=CC(=O)N1CCC[C@H]1C(=O)NC | 4.18%
O=C(Cn1nc(-c2ccccc2)oc1=O)N1CCSCC1 | 5.67%
C=CC(=O)N1CC(C)(C)C1c1cccs1 (stereo not shown) | 8.35%
CC1CC1C(=O)N1CCC(CS(=O)(=O)F)C1 (stereo not shown) | 96.8%
CC(=O)Nc1cccc(NC(=O)CCl)c1 | 19.2%
O=C(CCl)N(C1CCCC1)C1CC1 | 51.2%
CCCn1c(C)nnc1CN(C#N)c1cc(C)ccc1F | 20.1%
N#CN(Cc1ccno1)c1ccc(F)cc1 | 15.5%
O=C(C1CCOCC1)N1CCCC(CS(=O)(=O)F)C1 (stereo not shown) | 55.9%
Cc1n[nH]c(S)nc1=O | 2.15%
N#Cc1ccnc(Cl)n1 | 3.95%
Cc1cccc(OCCNC(=O)CCl)c1 | 12.5%
C=CC(=O)NC1CC(OC)C1(C)C (stereo not shown) | -3.29%

SMILES | Inhibition %
O=C(CCl)c1ccc(F)c(F)c1 | 22.1%
COc1ccc(C(C)(C)C)cc1S(=O)(=O)n1ccnc1C | 7.71%
O=C1OCCC1n1nnc(-c2ccc(F)cc2)n1 (stereo not shown) | 4.53%
O=C(CCl)N1CCN(C(=O)Nc2ccccc2)CC1 | 64.2%
CC(C)(C)OC(=O)N[C@@H]1CC[C@H](CS(=O)(=O)F)C1 (racemic) | 87.2%
O=C(Nc1cccc(S(=O)(=O)F)c1)C1(CF)CCC1 | 95.8%
CCc1c(OC(=O)NC)noc1C | 84.6%
C=CC(=O)N1CCCN(C(=O)c2cccc(F)c2)CC1 | 2.43%
C#CC(=O)Nc1cc2ccccc2cc1C(=O)O | 29.8%
O=C(CCl)N(C1CCCCC1)C1CCS(=O)(=O)C1 (stereo not shown) | 1.27%
Cc1ccccc1CCNC(=O)CCl | 8.29%
O=C(CCl)N1CCN(C(=O)c2cccs2)CC1 | 40.3%
C=CC(=O)N1C[C@@]2(C)CS(=O)(=O)C[C@@]2(C)C1 | 5.67%
C=CC(=O)NCC1=CCOCC1 | 6.41%
Cc1cccnc1S | 12.6%
O=C(N[C@H]1CC[C@@H](CS(=O)(=O)F)C1)C1CCOCC1 (racemic) | 77.4%
COC1CCN(c2nc(C#N)ccc2C)CC1 | 71.3%
O=S(=O)(F)c1ccccc1O | 9.92%
OB(O)c1ccc(OCC(F)(F)F)cc1F | 13%
Cc1cccc(N(Cc2ccccc2)C(=O)CCl)c1 | 9.42%
C=CC(=O)Nc1ccc(OC)c(F)c1 | 4.48%
C=CC(=O)NC[C@H]1CC[C@H](c2ccccc2)O1 | 2.73%
C=CC(=O)Nc1cc2ccccc2nn1 | 95%
CC(=O)N(C)Cc1ccc(C(=O)CCl)cc1 | 79.8%
Cl.O=C(CCl)NCC(c1ccccc1Cl)N1CCCC1 (stereo not shown) | 3.25%

SMILES | Inhibition %
COc1cc(C)c(C)cc1S(=O)(=O)n1cccn1 | 6.67%
N#CSc1c(Cl)nc2sccn12 | 13.7%
Sc1ccc(-c2ccco2)nn1 | 57.3%
O=C(O)CC1OCCCO1 | -4.03%
O=C1OCCC1Sc1nnc(C2CCCCC2)o1 (stereo not shown) | 66.7%
O=C(CN1CCSC1=O)Nc1cn[nH]c1 | 11.7%
COc1ccc(C(=O)CCl)c(OC)c1 | 41.1%
C=CC(=O)N1CCN(c2ncccn2)CC1 | 9.58%
O=C(CCl)N1CCN(c2ncccn2)CC1 | 91.6%
C=CC(=O)Nc1ccccc1 | 3.57%
CC(C)C1NC(=O)C12CCCCCC2 (stereo not shown) | 9.56%
Nc1cccnc1S(=O)(=O)F | 81.4%
Cc1ccc(NC(=O)CN(C)C(=O)CCl)cc1 | 96.5%
Cc1c(NC(=O)c2cccnc2S)cnn1CCC(C)C | 3.61%
Cc1cc(C#N)nc(NC2CCCCCC2)n1 | 2.75%
O=C(CCl)NCCCN1CCCC1=O | 3.35%
CSc1ccc(CN(C)C(=O)CCl)cc1 | 14.4%
Cc1ccc(C=CC(=O)N2CC(=O)Nc3ccccc32)o1 | 15.2%
C=CC(=O)N1c2cc(OC)ccc2NC(=O)C1C (stereo not shown) | 9.84%
C=CC(=O)NCc1nnc2n1CCCC2C(F)(F)F (stereo not shown) | 8.99%
O=c1onc(-c2cnccn2)n1Cc1cccc(F)c1 | -2.87%
Cc1cccc(OCCNC(=O)n2ccnc2)c1 | 92.6%
CCCc1nnc(NS(=O)(=O)c2cccc(S(=O)(=O)F)c2)o1 | 98.8%
N#CCc1ccc(NC(=O)CCl)cc1 | 88.8%
CC1(C)OB(c2ccncc2)OC1(C)C | 4.41%

SMILES | Inhibition %
N#CC(=Cc1ccc(-c2ccc(Cl)cc2Cl)o1)C(N)=O | 3.17%
Cc1ccnc(NS(=O)(=O)c2ccc(S(=O)(=O)F)cc2)n1 | 36.3%
Cc1cc(C(=O)Nc2cccc(S(=O)(=O)F)c2)c(C(F)(F)F)o1 | 96.8%
O=C(CCl)Nc1cccc(Br)c1 | 29.1%
COc1cc(F)ccc1N1CCN(C2CCOC2=O)CC1 (stereo not shown) | 7.6%
O=C(CCl)NCc1ccc(N2CCOCC2)c(F)c1 | 10.8%
O=C(CN1CCSC1=O)N1CCN(c2ccccc2)CC1 | 5.93%
NC(=O)c1cccnc1S | 4.97%
O=C(CCl)N1CCN(S(=O)(=O)Cc2ccccc2)CC1 | 13.1%
O=S1(=O)C=CC(O)C1 (stereo not shown) | 4.75%
C=CC(=O)N1C[C@]2(C)CC[C@@H](C2)C1(C)C | 15%
CC1(C)OB(c2ccnn2-c2ccccc2)OC1(C)C | 14.9%
CCOc1ccc(CN(C)C(=O)CCl)cc1 | 67.6%
CCOc1cc(S(=O)(=O)n2ccc(C)n2)ccc1Cl | 2.71%
CCN(c1ccc(NC(=O)CCl)cc1)C(C)C.Cl | 98.6%
O=C(CCCl)NC1CCCCC1 | 3.8%
C=CC(=O)NCC1CC2(CCOCC2)CO1 (stereo not shown) | 5.16%
CN(C(=O)CC1OCCCO1)C1CCCCC1 | 3.82%
CC1(C)OB(c2ccc(N)nc2)OC1(C)C | 9.29%
CCOc1ccc(C(=O)CCl)cc1 | 84.9%
Cn1ncc(C(=O)O)c1C#N | 13.7%
Nc1ccccc1S(=O)(=O)F | 44.7%
Cl.O=C(CCl)c1c[nH]c2ncccc12 | 10.6%
C=CC(=O)NC(C)c1cnn(C)c1 (stereo not shown) | 5.67%
CCN(CC1COc2ccccc2O1)C(=O)CCl (stereo not shown) | 21.2%

SMILES | Inhibition %
Cc1ccc2cccc(OC(=O)N3CCCC3)c2n1 | 13.5%
C=CC(=O)N1CCN(c2ccccc2F)CC1 | 7.53%
CN(Cc1ncnn1C)S(=O)(=O)C=Cc1ccccc1 | 3.12%
O=C(CCl)Nc1cc(C2CC2)nn1-c1ccccc1 | 18.1%
C=CC(=O)NCC1CCN(c2ccccc2)CC1 | 3.72%
C=CC(=O)N1CCC(c2ncc(C)s2)CC1 | 1.87%
Cn1cc(B2OC(C)(C)C(C)(C)O2)cn1 | 4.89%
Cc1ccc(C#N)nc1N1CCCOC(C)C1 (stereo not shown) | 42.8%
N#Cc1nc(N2CC(CF)C2)ccc1Cl | 3.54%
CS(=O)(=O)n1cc(N)cn1 | 10.7%
O=[N+]([O-])c1ccccc1S(=O)(=O)F | 99.1%
COc1ccc(CN2CCN(C(=O)CCl)CC2)cc1.Cl | 10.6%
Cc1ccc(NC(=O)NC(=O)CCl)cc1 | 8.73%
CC(=O)NCc1ccc(C(=O)CCl)o1 | 92.2%
Cn1cc(C(=O)O)c(CCCCl)n1 | 6.81%
CC1CC(Sc2ccccn2)C(=O)O1 (stereo not shown) | 5.37%
CC(C)n1ccnc1C(=O)CCl | 48.7%
O=C(CCl)Nc1ccc(Cl)cc1C(=O)O | 52.4%
O=S(=O)(F)Cc1ccccc1 | 8.98%
N#Cc1nnc2ccccc2c1N | 1.29%
Cc1noc(C)c1CNC(=O)CCl | 46.7%
Nc1cccc(OC2CC(=O)N2)c1 (stereo not shown) | 18.6%
COc1ccc(B2OC(C)(C)C(C)(C)O2)c(C#N)c1 | 7.16%
Cc1cc(C)n(S(=O)(=O)N2CCCCC2)n1 | 7.02%
